Among all 310,000 compounds or so, about 14,000 (4.5%) showed an effect of 50% or more. Effects have a minus sign here. The sample holds strong results, similar compounds and a random draw of the others, so the mix is not that of the screen.
Target: human ether-à-go-go-related gene (hERG) potassium channel (human, UniProt Q12809)
Assay: primary screen, population patch clamp on CHO cells stably expressing hERG; higher = less effect of the substance
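Note: peak tail current of the secondary pulse compared with the same well before compound.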

human ether-à-go-go-related gene (hERG) potassium channel, sequence (Q12809 whole entry, looked up): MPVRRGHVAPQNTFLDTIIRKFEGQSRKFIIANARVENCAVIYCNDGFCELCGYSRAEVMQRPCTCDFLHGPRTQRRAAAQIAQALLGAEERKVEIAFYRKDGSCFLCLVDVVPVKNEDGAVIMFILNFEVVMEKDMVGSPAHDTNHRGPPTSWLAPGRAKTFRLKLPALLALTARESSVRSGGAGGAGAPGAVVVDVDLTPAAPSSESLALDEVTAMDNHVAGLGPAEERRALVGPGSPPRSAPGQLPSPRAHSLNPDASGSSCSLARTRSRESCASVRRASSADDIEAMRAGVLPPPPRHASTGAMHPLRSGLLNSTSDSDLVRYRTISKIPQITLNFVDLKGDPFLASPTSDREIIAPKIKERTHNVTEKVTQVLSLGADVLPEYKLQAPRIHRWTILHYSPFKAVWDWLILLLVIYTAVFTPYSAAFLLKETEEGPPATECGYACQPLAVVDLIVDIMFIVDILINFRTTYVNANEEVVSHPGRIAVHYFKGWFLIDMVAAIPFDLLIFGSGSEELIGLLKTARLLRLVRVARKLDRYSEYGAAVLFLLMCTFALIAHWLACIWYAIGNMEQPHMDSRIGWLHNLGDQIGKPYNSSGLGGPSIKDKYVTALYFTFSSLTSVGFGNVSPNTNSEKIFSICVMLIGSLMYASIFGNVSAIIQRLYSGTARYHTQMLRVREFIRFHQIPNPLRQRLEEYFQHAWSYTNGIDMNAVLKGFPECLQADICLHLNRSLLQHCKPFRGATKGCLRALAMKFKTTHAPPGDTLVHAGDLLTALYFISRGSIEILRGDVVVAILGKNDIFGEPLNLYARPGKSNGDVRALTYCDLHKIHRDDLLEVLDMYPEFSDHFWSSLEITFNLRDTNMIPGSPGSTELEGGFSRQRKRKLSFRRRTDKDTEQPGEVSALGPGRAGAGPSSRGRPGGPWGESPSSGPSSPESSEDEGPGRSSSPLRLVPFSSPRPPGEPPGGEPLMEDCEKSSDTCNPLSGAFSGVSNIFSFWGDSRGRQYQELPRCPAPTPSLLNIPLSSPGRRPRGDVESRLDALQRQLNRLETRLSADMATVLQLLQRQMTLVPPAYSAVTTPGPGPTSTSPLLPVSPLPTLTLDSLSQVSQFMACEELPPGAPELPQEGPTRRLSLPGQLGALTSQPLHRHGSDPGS

Compound | hERG current change (%, negative = inhibition) at 10uM
O=C(COc1ccc(S(=O)(=O)N2CCOCC2)cc1)NCC1CCCO1 (stereo not drawn) | -15.1%
CC1CCN(CCOc2cccc(Br)c2)CC1.O=C(O)C(=O)O | -20.3%
CCOC(=O)c1cnc2c(ccc3ccccc32)c1NCCO | -26.4%
COc1ccc(OC)c(Nc2c3c(nc4ccccc24)CCC3)c1 | -67.8%
CC(C)Oc1ccc(CNC(=O)C2CCCN(S(=O)(=O)N3CCOCC3)C2)cc1 (stereo not drawn) | -20.8%
COc1ccccc1N1CCN(C2CCN(C(=O)COc3cccc(C)c3)CC2)CC1.O=C(O)C(=O)O | -67.8%
O=C(NCCc1c[nH]c2ccccc12)C(=O)NCC(c1ccco1)N1CCN(c2ccc(F)cc2)CC1 (stereo not drawn) | 7.65%
N#Cc1ccccc1Sc1ccccc1C(=O)NCC(c1ccco1)N1CCCC1 (stereo not drawn) | -27.9%
COc1ccc(CN(C)CC2CCCN(CCc3ccc(F)cc3)C2)cc1OC (stereo not drawn) | -64.8%
Cc1ccc(CN2CCN(/N=C/c3cccs3)CC2)cc1 | -38%
C[C@]12CCC(=O)C=C1CC[C@@H]1[C@@H]2C(=O)C[C@]2(C)C(=O)CC[C@@H]12 | 7.99%
CCc1ccc(CN2CCC(C(=O)Nc3ccc(Oc4ccccc4)nc3)CC2)o1 | -58.9%
Cc1c(C(=O)NC2CCN(Cc3ccccc3)C2)oc2c(Cl)cccc12 (stereo not drawn) | -71.8%
CCC(c1nnnn1Cc1ccccc1)N1CCN(c2ccccc2)CC1 (stereo not drawn) | -8.7%
COc1ccccc1NC(=O)/C(=N/OCc1ccc(C#N)cc1)C(C)=O | -18.2%
Br.CCCCCCCC1CC(CSC(=N)N)OC1=O (stereo not drawn) | -44.2%
O=C(COC(=O)c1cccc([N+](=O)[O-])c1)NCC1CCCO1 (stereo not drawn) | 8.06%
CC(C)CC1c2[nH]c3ccccc3c2CCN1C(=O)CCC(=O)N(C)C (stereo not drawn) | 3.88%
COC(=O)c1oc2ccc(Br)cc2c1NC(=O)CN1CCN(C)CC1 | -62.3%
CC(C)n1ncc2c(C(=O)N3CCN(Cc4ccc(Br)s4)CC3)cc(C3CC3)nc21 | -4.36%
COc1ccc(C2=Nn3c(nnc3-c3ccccc3)SC2)cc1OC | 7.08%
COc1ccc(-c2nc(S(=O)(=O)c3ccc(C)cc3)c(N3CCCC3)o2)cc1 | 17.2%
Cc1ccc(Nc2nc(N)nc(CN3CCN(Cc4ccc5c(c4)OCO5)CC3)n2)cc1 | -73.3%

Compound | hERG current change (%, negative = inhibition) at 10uM
Cc1nnc2ccc(-c3cccc(NC(=O)c4ccc(Br)o4)c3)nn12 | -75.8%
Clc1ccccc1CSc1nnc(-c2cccnc2)n1Cc1ccco1 | -43.1%
Cc1noc(C)c1C(=O)Nc1cccc(S(=O)(=O)N2CCCCC2)c1 | -10.6%
COc1ccc(/C=N/NC(=O)C(C)N(c2ccc(OC)cc2)S(C)(=O)=O)cc1 (stereo not drawn) | -8.54%
CCOC(=O)COc1cc(O)c2c(=O)cc(-c3ccccc3)oc2c1 | 12%
C=CCn1c(SCC(=O)Nc2cc(C)ccc2C)nnc1-c1cnccn1 | -14.4%
Cc1ccc2c(c1)c1c(n2CC(O)CNC2CCCCC2)CCCC1.Cl (stereo not drawn) | -37.4%
Cc1ccc(S(=O)(=O)N2CCN(CC(=O)N/N=C\c3cccnc3)CC2)cc1 | 0.297%
COc1ccc(COCC(O)CN(Cc2ccccc2)C(C)C)cc1OC (stereo not drawn) | 0.398%
O=C(Cn1nc(Cc2cccnc2)c2ccccc2c1=O)NCc1ccc2c(c1)OCO2 | -25.8%
O=C1NC(=O)N(Cc2ccccc2)C1=O | 26.4%
O=C(Cc1cccs1)NNC(=O)c1ccc(F)cc1 | 3.91%
COc1ccc(C(=O)N2CCN(c3ncccn3)CC2)cc1S(=O)(=O)N1CCOCC1 | 6.96%
Cc1ccc(-n2nc3c(=O)n(CC(=O)NCc4ccc(C)o4)nc(C)c3c2C)cc1 | 13.1%
COc1ccc(CNc2nc3ccccc3n2CCN2CCCCC2)cc1 | -59.7%
O=C(CCO)c1ccc(O)cc1 | 10.6%
Cl.OC(COc1ccc(Cl)cc1Cl)CN1CCc2ccccc2C1 (stereo not drawn) | -58.6%
O=C(NCCc1ccccc1)C1CCC(=O)N(Cc2ccc(Cl)cc2)C1 (stereo not drawn) | -20.5%
COc1cc(NC(=O)NCC2CCN(Cc3ccccc3Cl)CC2)cc(OC)c1OC | 3.03%
Cl.c1ccc(COC(CN2CCCCCC2)CN2CCCCCC2)cc1 | -63.6%
CC(C)C1CCN(C(=O)C2CCC(=O)N(CCc3ccc(Cl)cc3)C2)CC1 (stereo not drawn) | -52.6%
N#Cc1ccccc1OCc1nnc(-c2ccccc2Br)o1 | 14.1%
